# PG9 binder: small molecules binding HIV-1 gp120 antibody PG9; TR-FRET gp120-PG9 antibody binding; inhibition, % at 6.7 µM; actives 0.43% (n = 360,000); in the data active = inhibition above about 8.5%
# ABCB6 inh MLPCN: blocks the human ABCB6 transporter | Q9NP58 | K562-ABCB6 porphyrin accumulation, flow cytometry, 1 h; hits give low values | fluorescence ratio to DMSO, % at 10 µM | actives 0.19% (n = 360,000);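 active = fluorescence ratio to DMSO below 75%, the collection mean minus 3 SD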;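 also: signal is porphyrin accumulated inside mitochondria; 100% equals median channel fluorescence of DMSO control wells; lower ratio means ABCB6 inhibition with less porphyrin fluorescence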
# Target sequence (Q9NP58 whole entry, looked up): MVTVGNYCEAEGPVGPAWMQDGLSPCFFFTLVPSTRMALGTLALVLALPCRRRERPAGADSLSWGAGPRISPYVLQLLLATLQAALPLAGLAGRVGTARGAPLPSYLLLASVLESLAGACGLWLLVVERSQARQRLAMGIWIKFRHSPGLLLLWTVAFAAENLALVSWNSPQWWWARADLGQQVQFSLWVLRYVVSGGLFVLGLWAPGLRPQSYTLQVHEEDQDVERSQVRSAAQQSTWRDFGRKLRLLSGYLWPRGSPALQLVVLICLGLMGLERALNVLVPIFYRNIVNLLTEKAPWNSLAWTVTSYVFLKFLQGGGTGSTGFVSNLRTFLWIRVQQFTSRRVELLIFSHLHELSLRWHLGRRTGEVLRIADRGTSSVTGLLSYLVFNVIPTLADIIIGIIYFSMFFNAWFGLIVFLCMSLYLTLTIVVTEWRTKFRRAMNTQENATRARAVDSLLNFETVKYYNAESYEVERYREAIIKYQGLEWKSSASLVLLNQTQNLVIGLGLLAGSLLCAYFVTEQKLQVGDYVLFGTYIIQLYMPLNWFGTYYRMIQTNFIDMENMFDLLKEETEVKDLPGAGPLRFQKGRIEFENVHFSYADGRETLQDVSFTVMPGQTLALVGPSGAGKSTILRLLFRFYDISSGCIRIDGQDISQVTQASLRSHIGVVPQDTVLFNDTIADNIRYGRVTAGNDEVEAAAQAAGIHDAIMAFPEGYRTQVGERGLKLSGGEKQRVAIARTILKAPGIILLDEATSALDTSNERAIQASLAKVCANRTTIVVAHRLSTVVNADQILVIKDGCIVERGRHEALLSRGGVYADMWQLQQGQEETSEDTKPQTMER
# rCAG RNA binder: molecules binding r(CAG) RNA repeats | r(CAG) RNA repeat, TO-PRO-1 dye displacement fluorescence | inhibition, % at 3 µM | actives 1.3% (n = 370,000);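 active = inhibition above the plate cutoff, the mean of all test compounds on that plate plus 3 SD, cut at about 35% in these data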;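 also: 0% = DMSO alone and 100% = 100 µM mitoxantrone as full dye displacement; higher means more dye released from RNA so lower well fluorescence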
# Exocytosis inh: blocks lytic granule exocytosis. TALL-104 LAMP-1 surface exposure, flow cytometry; cells stimulated with thapsigargin and PMA. inhibition, % at 10 µM. actives 0.66% (n = 360,000);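 active = inhibition above about 55%, limit read from the data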
# rCAG bind conf: r(CAG) RNA repeat binding, confirmation. TO-PRO-1 dye displacement fluorescence. AID 652065. inhibition, % at 3 µM. actives 70% (n = 4,300). shares compounds with rCAG RNA binder;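 active = inhibition above a per-plate cutoff, the mean inhibition of sample wells plus 3 SD, cut at about 35% in these data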;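 also: loss of TO-PRO-1 fluorescence as compound displaces dye from 1x1 AA loop RNA; 0% = DMSO only wells and 100% = 100 µM mitoxantrone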
# dCAG dye counter: counter-screen for rCAG RNA binders: DNA CAG dye complex inhibitors. d(CAG) DNA oligo TO-PRO-1 dye displacement, fluorescence. inhibition, % at 3 µM. actives 94% (n = 4,300). shares compounds with rCAG RNA binder;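 active = inhibition above its plate's cutoff, the mean test-well inhibition plus 3 SD, cut at about 4.8% in these data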;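 also: 0% = DNA dye mix with DMSO and 100% = 100 µM mitoxantrone; hits displace the dye from DNA and so lower well fluorescence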
# dCAG dye DR: DNA CAG dye complex inhibition, dose response counter-screen | AID 686960 | actives 20% (n = 250) | DNA CAG/GTC duplex TO-PRO-1 dye displacement fluorescence | IC50, µM | shares compounds with rCAG RNA binder; in the data active = IC50 below about 10 µM
# * marks the source's active call; other numbers are inactive results; i = inactive; / = no result shown. Most compounds without a hit are left out; they make up all but 2.5% or so of the library.
SMILES,PG9 binder,ABCB6 inh MLPCN,rCAG RNA binder,Exocytosis inh,rCAG bind conf,dCAG dye counter,others
C=CCn1c(SCc2c(C)noc2C)nc2sc3c(c2c1=O)CCCCC3,2,95,40*,3,7,4.7*,
COc1ccc(C2C(C(=O)N3CCOCC3)CC(=O)N2c2ccc(OC)cc2)cc1 (stereo unspecified),/,/,3,/,/,/,
COc1ccc2nc(N/C(N)=N/S(C)(=O)=O)nc(C)c2c1,1,97,2,-4,/,/,
CC(=O)Nc1nc(C)c(C(C)=O)s1,8,97,4,0,/,/,
CCC(Sc1nc2ccsc2c(=O)n1Cc1ccc(C(=O)O)cc1)C(=O)Nc1ccc(C)c(Cl)c1 (stereo unspecified),2,97,74*,-6,79*,49*,
CC(C)CN(c1ccccc1)S(=O)(=O)c1nnc(NC(=O)c2ccco2)s1,0,102,48*,-6,48*,16*,
Cc1noc(NS(=O)(=O)c2ccc(NC(=O)c3ccccc3NS(=O)(=O)c3ccc(F)cc3)cc2)c1C,0,97,68*,-1,56*,21*,
Cc1cc(NS(=O)(=O)c2ccc(NC(=O)CSc3nnc(-c4ccncc4)n3Cc3ccco3)cc2)nc(C)n1,/,/,17,/,/,/,
Cc1c(C(=O)N2CCCCC2)c(S(=O)(=O)NCCc2ccc(Cl)cc2)c(C)n1C,1,101,-5,1,/,/,
O=C(CSc1nnc(-c2ccccn2)n1-c1ccc(Cl)cc1)Nc1ccc(S(=O)(=O)Nc2nccs2)cc1,/,/,74*,/,75*,39*,
Cc1cc(NC(=O)CSc2sc3c(O)cc(=O)[nH]c3c2C#N)ccc1Br,-5,101,51*,6,59*,32*,
Cc1ccc(N=C2NC(=O)/C(=C/C=C/c3ccco3)S2)cc1,-3,100,59*,4,54*,26*,
CNc1ccc(Br)cc(C(=O)/C=C/c2cccc(Cl)c2Cl)c1=O,1,261,48*,98*,50*,23*,
FC(F)(F)c1ccccc1Cc1c(-c2ccco2)nc2ccc(Br)cn12,-4,95,39*,11,5,2,
CN1C(=O)/C(=C/c2ccc(C(=O)Nc3ccc(O)cc3C(=O)O)cc2)SC1=S,-1,98,55*,2,94*,82*,
CN(C)/C=C(/C#N)C(=O)c1cccc(Oc2ccc(C(C)(C)C)cc2)c1,1,98,50*,1,20,6.1*,
O=c1nc(Nc2cccc(Cl)c2)oc2cc(Cl)oc(=O)c12,-1,103,44*,4,56*,16*,dCAG dye DR=8.5*
COc1ccccc1-n1c(C)cc(/C=C2/C(=N)N3C(=NC2=O)SN=C3S(C)(=O)=O)c1C,1,93,80*,-2,77*,42*,
Cc1cc(-c2nc3cccnc3s2)ccc1NS(=O)(=O)c1ccc2c(c1)OCCO2,2,99,38*,-1,47*,14*,
O=C(O)c1cccc(Nc2nc(C(F)(F)F)nc3ccccc23)c1,-1,96,15,1,/,/,
CSc1cccc(N2CC(C(=O)N(Cc3nnc(-c4ccccc4Cl)o3)C3CC3)CC2=O)c1 (stereo unspecified),0,96,-6,5,/,/,
COC(=O)[C@]12C[C@H](CC(=O)NCc3cccc4ccccc34)C(=O)N(Cc3ccccc3)C1=C[C@H](C(C)C)O[C@@H]2C1CC1,0,/,6,/,/,/,
COc1ccc(C(=O)/C=C/c2ccc(O)cc2)c2c1CC(O)C(C)(C)O2 (stereo unspecified),-1,117,-2,2,/,/,
Cc1c(N2C(=O)c3ccccc3C2(O)c2ccccc2)c(=O)n(-c2ccccc2)n1C (stereo unspecified),-1,99,-5,-2,/,/,
O=[N+]([O-])c1cccc(NC(=S)Nc2nc(-c3ccc(Cl)cc3Cl)cs2)c1,1,/,11,/,/,/,
SMILES,PG9 binder,ABCB6 inh MLPCN,rCAG RNA binder,Exocytosis inh,rCAG bind conf,dCAG dye counter,others
O=C(CCN1CCN(c2ccccc2)CC1)N/N=C/c1ccc(O)c(O)c1O,-3,101,56*,-1,45*,21*,
CCN1C(=O)[C@H]2[C@@H](c3ccc(C)cc3)N[C@]3(CCCN(Cc4ccco4)C3=O)[C@H]2C1=O,-1,103,4,1,/,/,
O=C(c1ccco1)N1CCCC(c2nc3c(nnn3Cc3ccccc3)c(=O)[nH]2)C1 (stereo unspecified),-3,99,3,5,/,/,
CC(=O)c1c(C)[nH]c(C(=O)N2CCN(c3ccccn3)CC2)c1C,-1,96,-2,-5,/,/,
C/C(=N\N=C(/N)SC1CC(=O)N(c2cccc(Cl)c2)C1=O)c1cccs1 (stereo unspecified),-1,98,54*,4,73*,29*,dCAG dye DR=i
CCCS(=O)(=O)NC(=O)C1(C)CCCN(C(=O)COc2ccc(Cl)cc2Cl)C1 (stereo unspecified),2,107,7,5,/,/,
CC(C)(Sc1ccc(CCN(CCCCC2CCCCC2)C(=O)NC2CCCCC2)cc1)C(=O)O,-1,107,49*,4,55*,17*,dCAG dye DR=>30
CCNc1ccc(Br)cc(C(=O)/C=C/c2ccccc2Cl)c1=O,2,114,46*,0,34,15*,
O=C(N/N=C1/CC2CCC1C2)c1cc2ccccc2cc1O (stereo unspecified),-5,97,51*,0,9,4,
Cc1cc(N)n(-c2ccc(Oc3ccccc3)c(S(=O)(=O)O)c2)n1,4,102,59*,-2,42*,9.7*,
CC(=O)Nc1ccc(S(=O)(=O)Nc2nc3ccccc3nc2Nc2ccc(O)c(C(=O)O)c2)cc1,-3,103,46*,0,25,4,
N#CC(C#N)=NNc1ccc(S(=O)(=O)N2CCCCC2)cc1,-3,101,46*,5,41*,15*,
O=[N+]([O-])c1cccc(N/N=C/c2cc([N+](=O)[O-])ccc2O)c1,-1,104,36*,2,27,10*,
CCN(CC(=O)Nc1c(F)cccc1F)C(=O)c1ccc(N2C(=O)c3ccccc3C2=O)cc1,-1,97,-7,0,/,/,
COc1ccc(C)cc1NC(=O)c1sc2ncn(CC(=O)N3CCCCC3)c(=O)c2c1C,1,92,2,-5,/,/,
COC(=O)c1cc(NS(=O)(=O)c2ccc(Cl)c(N3C(=O)c4ccc(C(=O)O)cc4C3=O)c2)cc(C(=O)OC)c1,0,101,52*,-2,45*,13*,
COc1ccc(OC)c(CNc2ccc3c(c2)nc(C)n3C)c1,-6,99,44*,-10,2,1,
CCc1nnc(NS(=O)(=O)c2ccc(N=Cc3c(C)[nH]n(-c4cccc(Cl)c4)c3=O)cc2)s1,-2,106,53*,15,86*,63*,

# Bioassay records (PubChem)
